MITF TRPM1 inh: inhibitors of MITF-dependent TRPM1 promoter reporter, primary screen, cell-based, SK-MEL-5, single point, luciferase; AID 488899, 2010; 0.83% of 330,000 active; inhibition, % at 12.5 µM; SK-MEL-5 TRPM1 promoter luciferase, 24 h;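 active = mean inhibition across replicates of 60% or more, whatever share of single replicates reaches that level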
TROY NFkB inh: inhibitors of TROY-driven NF-kB signaling, primary screen, Q293 LMP1-TROYcd cells, NF-kB luciferase, uHTS | Q293 LMP1-TROYcd NF-kB luciferase reporter, 4 h | inhibition, % at 10 µM | 0.98% of 360,000 active | AID 1347056, 2019;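 active = compounds whose plate-normalised and pattern-corrected inhibition of the luciferase reporter signal at the single screening dose is 50% or more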
Peg3 promoter: Peg3 promoter-driven luciferase inhibitors, primary screen, cell-based, HeLa, luciferase luminescence | HeLa PEG-Prom luciferase reporter, overnight | inhibition, % at 20 µM | 1.7% of 360,000 active;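 active = inhibition of at least 50% at 20 µM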
TWEAK Fn14 block: inhibitors of TWEAK-Fn14 signaling, primary screen, luciferase reporter cells, uHTS; TWEAK-stimulated Fn14 reporter cells, luciferase luminescence, 8 h; inhibition, % at 10 µM; 2% of 360,000 active; in the data active = inhibition above about 50%
LMP1 NFkB inh: EBV LMP1-driven NF-kappaB luciferase reporter inhibitors, primary screen, cell-based, luminescence, single point; 0.69% of 350,000 active; LMP1-induced NF-kappaB luciferase reporter cells; inhibition, % at 12.5 µM; in the data active = inhibition above about 41%;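 note: 0% = neutral control wells and 100% = reference inhibitor control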
Shn3 3UTR inh: reduction of Shn3 3'UTR firefly luciferase signal, primary screen, Schnurri-3 inhibitor project, cell-based, Clone20 osteoblasts, set 2 | Clone20 osteoblast Shn3 3'UTR firefly luciferase, 24 h | inhibition, % at 12.5 µM | 0.52% of 360,000 active | AID 588674, 2011;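 active = mean inhibition of at least 75% with every replicate also reaching 75%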;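 note: 0% = median of neutral control wells and 100% = pilot-screen positive control compound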
* hit, by the source's call; nt = not tested or not shown. Compounds with a hit are over-represented: about 4.1% of the library has one in this group of screens.

SMILES | MITF TRPM1 inh | TROY NFkB inh | Peg3 promoter | TWEAK Fn14 block | LMP1 NFkB inh | Shn3 3UTR inh
Cc1cc(Br)cn2c(Cc3ccsc3)c(-c3cccc(Cl)c3)nc12 | nt | 19.3 | -13.5 | 14.3 | nt | 14.0
Cc1ccc(C2Nc3ccccc3NC3=C2C(=O)OC(C)C3)cc1 (stereo not drawn) | 19.0 | 63.7* | 13.9 | 29.9 | 2.3 | 4.3
COc1cc(OC)cc(-c2cc3nc(C)c(CCC(=O)NC(C)CCc4ccco4)c(C)n3n2)c1 (stereo not drawn) | -4.3 | 1.0 | 14.9 | 7.7 | 9.7 | 29.7
C/C(=N\NC(=O)CCc1ccc(S(=O)(=O)N2CCOCC2)cc1)c1ccccc1Cl | 1.9 | 12.2 | -2.6 | 10.2 | 1.1 | 23.6
COc1cc(OC)c(C(=O)OC(C)C(=O)NCc2ccc3c(c2)OCO3)cc1OC (stereo not drawn) | 1.5 | 2.6 | 4.1 | -10.7 | 4.2 | -1.0
CN(C)c1ccc(/C=N/Nc2nc3ccccc3o2)cc1 | 9.1 | 53.3* | -75.0 | 80.9* | 24.3 | 10.4
COc1cccc(Nc2ncnc3ccccc23)c1 | -79.1 | -33.5 | -233.0 | 5.8 | -10.3 | -45.3
Cc1ccc2nsnc2c1NC(=O)c1sc2ccccc2c1Cl | -3.0 | 86.3* | 4.5 | 90.5* | -5.7 | -21.7
O=C(OCc1ccc(Br)cc1)c1cc([N+](=O)[O-])ccc1N1CCOCC1 | nt | -23.0 | 0.5 | 0.2 | 15.6 | -30.5
CC(=O)N(Cc1ccc(F)cc1)C1=C(NCc2ccccc2)C(=O)c2ccccc2C1=O | 97.8* | 37.9 | 109.6* | 50.7* | 53.2* | 83.1
CCOC(=O)c1c(NC(=O)CSc2ncccn2)sc2c1CC(C)(C)NC2(C)C | 19.1 | -11.7 | 0.2 | -13.8 | -16.0 | -2.2
O=[N+]([O-])c1ccc(-c2nc(Nc3ccc(O)cc3)c3ccccc3n2)cc1 | 41.0 | 36.0 | 63.8* | 41.0 | -24.0 | 32.9
Cn1c(N=Nc2ccccc2)nc2ccccc21 | 13.9 | 40.2 | -208.9 | 79.3* | 1.9 | -13.2
COc1ccccc1-n1c(C)c(C(C)=O)c2cc(O)ccc21 | 14.9 | -0.9 | 39.3 | 6.4 | 12.9 | -1.0
C#CCOCCOCCOCCNc1nc(N2CCN(C(=O)CCCCCCCCCCNC(=O)[C@H](CO)n3cc(CCCSC)nn3)CC2)nc(N2CCN(C(=O)CCCCCCCCCCNC(=O)[C@H](CCCN=C(N)N)n3cc(C[C@@H](C)CC)nn3)CC2)n1 | 88.6* | -2.4 | 0.5 | -8.6 | 0.0 | 10.3
Cc1ccc(C(=O)Nc2ccc(Cl)cn2)cc1 | 7.0 | -3.1 | -109.7 | 56.2* | 28.0 | -30.4
CCOC(=O)c1ccc(Nc2nc(N)c3cc(OC)c(OC)cc3n2)cc1 | 22.9 | -53.8 | 47.4 | -10.2 | 7.4 | 6.3
Cc1sc2nc3c4ccccc4c(NCc4ccco4)nn3c(=O)c2c1C | -79.3 | -30.2 | -320.0 | 63.7* | -34.3 | -70.3
COc1ccc(NC(=O)CN(C)C(=O)c2ccc3c(c2)S(=O)(=O)N=C2CCCCCN23)cc1 | -1.1 | -3.5 | 1.9 | 8.8 | -3.6 | 2.6
O=C(CC1C(=O)NCCN1CC1CCCCC1)NCCCN1CCOCC1 (stereo not drawn) | 5.4 | -4.5 | -0.7 | -3.0 | 4.4 | -12.1
O=C(Nc1nc2ccc(SC(F)F)cc2s1)c1ccc(NS(=O)(=O)c2ccc(F)c(F)c2)cc1 | -6.2 | 54.5* | -76.1 | 71.0* | -18.5 | 0.7
CCOc1ccc(/C=N/NC(=O)c2[nH]ncc2Br)c(O)c1 | 10.9 | 23.9 | -47.5 | 75.7* | 3.2 | 80.1
Cc1nnc(NC(=O)c2ccc3c(c2)OCO3)s1 | -47.3 | -39.0 | -159.8 | 0.9 | -12.7 | -33.9
CCCCn1c(=N)n(CCOc2ccc(C)cc2)c2ccccc21 | 64.1* | 13.7 | 100.1* | -6.5 | -0.6 | 32.2
COc1cc(C2C(C#N)=C(N)Oc3cc(O)ccc32)cc(OC)c1OC (stereo not drawn) | 9.4 | -6.6 | 9.6 | -3.2 | 7.4 | 12.1
SMILES | MITF TRPM1 inh | TROY NFkB inh | Peg3 promoter | TWEAK Fn14 block | LMP1 NFkB inh | Shn3 3UTR inh
Cc1cccc(C)c1NC(=O)Cn1nnc(-c2ccc(CN3CCC(C)CC3)cc2)n1 | -4.7 | 21.2 | 0.4 | -4.7 | -4.4 | 37.8
COc1ccc(-c2cc3c(=O)n(CC(=O)NCCCN4CCC(N5CCCCC5)CC4)nc(C)n3n2)cc1 | 71.8* | -4.4 | 5.5 | -17.7 | -2.0 | -19.4
Cc1[nH]c2ccccc2c1C(C#N)(C#N)C1C(=O)c2ccccc2C1=O | 39.0 | 52.8* | 38.6 | 97.2* | 4.5 | 15.5
O=C(N/N=C/c1cccc(O)c1)c1ccc(NC(=O)C2CCCCC2)cc1 | 17.0 | -5.3 | -16.3 | -18.0 | -3.3 | 4.7
Cc1ccccc1NC(=O)CSc1nc(N2CCCCC2)nc(N2CCCCC2)n1 | -0.8 | 12.3 | 2.0 | 2.9 | -2.2 | 72.3
O=C(Nc1ccc2c(c1)OCCO2)C(c1cc2ccccc2o1)N1CCN(c2ccc(F)cc2)CC1 (stereo not drawn) | nt | 84.8* | -30.8 | 85.1* | nt | 9.9
O=C(O)c1cccnc1 | -8.5 | 2.4 | 8.5 | -27.6 | 84.7* | -9.9
NC(=O)c1ccc(NC(=O)CSc2nnc(-c3ccc4c(c3)OCO4)o2)cc1 | -14.9 | 6.1 | -72.3 | -3.5 | -5.2 | 10.1
COc1ccc(-n2cc(-c3ccccc3)c3c(N4CC(C)OC(C)C4)ncnc32)cc1 (stereo not drawn) | 0.6 | 32.1 | 63.8* | 39.8 | 9.3 | 20.6
CN(C)C(=O)CCc1ccc2c3c([nH]c2c1)[C@]1(C)[C@@H](C(=O)N2CCOCC2)C[C@H](CC(=O)NCCC2=CCCCC2)C(=O)N1CC3 | -16.4 | -13.6 | 4.9 | 5.7 | -0.1 | 6.3
CCCC(NC(=O)CCc1c(C)c2cc3c4c(oc3c(C)c2oc1=O)CCCC4)C(=O)O (stereo not drawn) | 2.1 | 20.6 | -47.3 | 34.6 | 5.0 | 34.5
O=C(COc1ccc(Cl)cc1Cl)OCC(=O)N1CCCc2ccccc21 | 16.3 | 8.6 | 1.8 | -4.1 | -5.0 | 11.1
COc1ccc(Cc2c(-c3cccc(Cl)c3)nc3ccc(C)cn23)c(C)c1 | nt | -29.7 | -226.2 | -18.1 | nt | -43.4
CCc1nc2ccc(C(=O)NCCCN3CCN(c4ccc(F)cc4)CC3)cc2nc1CC | 4.7 | -13.7 | 17.9 | 8.1 | -8.5 | 55.0
CCCCOc1ccc(Br)cc1/C(C)=N/NC1=NCCN1 | 81.7* | 31.1 | 41.2 | 50.6* | 28.4 | 88.1*
C=CC(=O)N1C/C(=C/c2ccccc2)C(=O)/C(=C\c2ccccc2)C1 | 97.3* | 73.3* | 105.9* | 104.7* | 85.1* | 97.3*
CN(C)c1cccc(C(=O)N/N=C/c2ccccc2F)c1 | 15.0 | 55.5* | 19.5 | 88.5* | 43.8* | 40.1
Oc1c(C(Nc2cccc(C(F)(F)F)c2)c2cccnc2)ccc2cccnc12 (stereo not drawn) | -25.0 | 0.3 | 12.9 | 20.3 | 7.3 | 48.3
CCOCCn1c(COc2ccc(C)cc2)nc2ccccc21 | -48.5 | -90.9 | -178.9 | -45.5 | -19.7 | -85.5
Cn1c(=NC(=O)CS(=O)(=O)c2ccccc2)sc2ccccc21 | -72.8 | -13.6 | -189.9 | -4.0 | -16.5 | -45.2

High-throughput results (PubChem BioAssay)
